# Compounds with a hit are over-represented: about 18% of the library has one in this group of screens.
# Gal4-VP16 FLuc: Gal4-VP16 reporter inhibition counter-screen; Drosophila S2 Gal4-VP16 UAS-luciferase, luminescence, 20 h; Potency, µM (titrated, usually from 53.6 µM), actives largely listed as inhibitors; hit rate 3.5% among 310,000;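 also: Gal4-VP16 expression switched on by copper sulfate through the metallothionein promoter; nearly all actives have a fitted effect of over 50% in size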
# DT40 TDP1 CPT: DT40-hTDP1 cell growth loss with CPT. chicken DT40 Tdp1-/-;hTDP1 cells + 20 nM CPT, ATP luminescence, 48 h. Potency, µM (series often up to 46.2 µM), actives largely listed as inhibitors. hit rate 12% among 420,000. AID 686979; also: nearly all actives have a fitted effect of over 55% in size
#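 Cell growth measured by CellTiter-Glo luminescence after a minimum 48 h, 37 C compound exposure with 20 nM CPT in Tdp1-knockout DT40 cells stably expressing hTDP1, seeded 400/well; qHTS titration format.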
# IL-1B inflam inh: inhibitors of inflammasome signaling (IL-1 beta secretion); THP-1 LPS/ATP IL-1B secretion, AlphaLISA, 16 h; stronger effect = lower value; activity change, % at 57.5 µM; hit rate 4.7% among 360,000; AID 743279; in the data active = activity change below about -50%; inconclusive = mostly about -30% to -49%
#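 Secreted IL-1B measured by AlphaLISA bead assay after 16 h compound exposure of THP-1 cells; compounds (final up to 57.5 uM) added 1 h before LPS (250 ng/mL) and ATP (1.25 mM) stimulation; lower signal means less secretion.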
# TDP1 cell noCPT: qHTS for Inhibitors of human tyrosyl-DNA phosphodiesterase 1 (TDP1): qHTS in cells in absence of CPT; DT40 Tdp1-/- hTDP1 cells, no CPT, ATP luminescence, 48 h; Potency, µM (titrated, usually from 46.2 µM), actives largely listed as inhibitors; hit rate 15% among 420,000; also: nearly all actives have a fitted effect of over 55% in size
#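 Chicken DT40 Tdp1-/- cells complemented with human TDP1, screened without camptothecin (DMSO vehicle only), 400 cells/well. Compounds pin-transferred, cells incubated at 37 °C for at least 48 hr. Growth read as ATP-dependent luminescence (CellTiter-Glo, 30 min at RT).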
# RORg inh: blocks mouse ROR gamma transcriptional activity | hit rate 5.4% among 310,000 | AID 2551 | Drosophila S2 Gal4-RORgamma UAS-luciferase reporter, 20 h | Potency, µM (doses to about 53.6 µM), most hits filed as inhibitors; also: nearly all actives have a fitted effect of over 60% in size
# Target sequence (P51450 whole entry, looked up, the tested form may be a part): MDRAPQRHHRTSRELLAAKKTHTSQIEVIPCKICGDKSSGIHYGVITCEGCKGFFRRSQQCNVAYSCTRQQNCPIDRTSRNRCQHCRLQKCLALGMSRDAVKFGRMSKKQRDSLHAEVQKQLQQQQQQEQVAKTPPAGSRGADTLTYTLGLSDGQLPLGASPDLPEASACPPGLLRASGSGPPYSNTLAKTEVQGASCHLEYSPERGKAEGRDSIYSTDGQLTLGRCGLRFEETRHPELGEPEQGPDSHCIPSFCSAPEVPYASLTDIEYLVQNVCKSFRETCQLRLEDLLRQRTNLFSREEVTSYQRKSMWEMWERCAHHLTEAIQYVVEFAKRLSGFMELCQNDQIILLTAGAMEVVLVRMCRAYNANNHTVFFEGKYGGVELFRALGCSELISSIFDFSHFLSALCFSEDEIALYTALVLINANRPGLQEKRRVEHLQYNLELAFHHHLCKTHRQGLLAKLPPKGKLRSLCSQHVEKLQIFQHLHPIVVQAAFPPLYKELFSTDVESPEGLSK
#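 Luminescence from a UAS-regulated Photinus luciferase reporter in stably transfected Drosophila Schneider cells is measured; decreased signal marks ROR gamma inhibition. Fusion expression is induced by 700 uM copper sulfate for 20 hr.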
# LDHA block: LDHA (human) enzyme inhibition | hit rate 0.15% among 480,000 | purified LDHA, NADH/diaphorase-resazurin fluorescence; stronger effect = lower value | P00338 | activity change, % (values are at about 110 or 230 µM); in the data active = activity change below about -30%; inconclusive = mostly about -25% to -30%
#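 LDH5 2 nM; NADH 0.06 mM, pyruvate 0.2 mM; 200 mM Tris pH 7.4, EDTA, Tween-20; 5 min RT. Detection: diaphorase 0.133 mg/mL + resazurin 37 µM, fluorescence ex540/em590 at 0 and 20 min; normalized to enzyme-free and DMSO wells.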
# Hits are given with their value; 0 = inactive; ? = inconclusive; - = no result shown; ! = a repeat was not active; [ ] = remark or other dose. Unless noted, calls follow the shape of the dose curve; as a rule, active = well fitted curve in the direction sought with a large enough effect; inconclusive = small, poorly fitted or top-dose-only effect, or another doubt; inactive = no such curve, though single readings can be large; an effect the other way counts as inactive or inconclusive.
SMILES,Gal4-VP16 FLuc,DT40 TDP1 CPT,IL-1B inflam inh,TDP1 cell noCPT,RORg inh,LDHA block
O=C(Nc1ccc2oc(-c3ccccc3Br)nc2c1)c1ccco1,-,-,-,-,-,0
CN(C)/C=C/C(=O)c1ccccn1,-,-,-,-,-,0
C=CCn1c(=NC(=O)CN2C(=O)CCC2=O)sc2cccc(OC)c21,0,?,0,?,0,0
COc1cccc(NC(=O)CCc2nc(-c3cc(OC)c(OC)c(OC)c3)no2)c1,-,18µM,-,16µM,-,0
O=C(NO)c1ccc(C(=O)N(C2CCCCC2)C2CCCCC2)cc1,0,16.4µM,0,20.6µM,0,0
CNC(=S)NC1CC2CCC(C1)N2Cc1ccccc1 (stereo unspecified),0,0,0,0,0,0
O=C1NC2CCCCC2C(=O)N1OS(=O)(=O)c1ccccc1 (stereo unspecified),-,2.59µM,-78.3,11.6µM,-,0
OC(CNC1CCCC1)COCCOc1ccc(Br)cc1 (stereo unspecified),0,?,-66,?,0,0
Clc1ccc(-c2ccc(CNCC3CCCO3)o2)cc1 (stereo unspecified),0,0,-77,?,0,0
CC(=O)C1=C(c2ccccc2)NC(=S)NC1c1cc(Cl)c(OC(C)C)c(Cl)c1 (stereo unspecified),5.01µM,?,?,?,7.08µM,0
O=[N+]([O-])c1cccc(COc2ccc(CN3CCCC3)cc2)c1,-,?,0,?,-,0
Cc1ccc(NC(=O)CNc2cccc(Br)c2)cc1S(=O)(=O)N1CCOCC1,-,?,-52,16µM,-,0
COc1ccccc1N1CCN(CC(O)COc2c(OC)cccc2OC)CC1 (stereo unspecified),0,16µM,0,?,0,0
O=C(O)CCc1ccc(S(=O)(=O)NCCc2ccc(Cl)cc2)cc1,-,-,-,-,-,0
CC(=O)Nc1cc(-c2ccccc2N(C)C)cn2c(-c3ccc(S(C)(=O)=O)cc3)cnc12,-,?,0,18.4µM,-,0
Cc1c(NC(=O)c2ccc(Cl)cc2)cc(C(C)C)c(O)c1S(=O)(=O)c1ccccc1,-,?,-,?,-,0
O=C(O)c1cccc2ncccc12,-,-,-,-,-,0
O=C(C[n+]1ccccc1)N/N=C/c1ccccc1F,0,0,0,0,0,0
CCCC(=O)n1nc(-c2ccc(Cl)cc2)nc1N,-,-,-,-,-,0
CCOC(=O)c1ccc(N2C(=O)c3n[nH]c(C)c3C2c2ccc(C(=O)OC)cc2)cc1 (stereo unspecified),-,-,-,-,-,0
Cc1ccc(NS(=O)(=O)c2cc([N+](=O)[O-])ccc2N/N=C/c2ccc(-c3ccccc3)cc2)c(C)c1,-,-,-,-,-,0
CN(C)c1ccc(N=Nc2ccccc2C(=O)OCC(=O)Nc2ccccc2C(F)(F)F)cc1,0,?,0,23.1µM,0,0
CCC(C)n1c(SCc2ccc(F)cc2Cl)nc2ccsc2c1=O (stereo unspecified),-,18µM,-,21µM,-,0
Cc1ccc(S(=O)(=O)n2cc(C=O)c3ccccc32)cc1,0,?,0,?,0,0
O=C(c1ccc(F)cc1)c1ccccc1C(=O)N1CCN(C(=O)CCC2CCCC2)CC1,-,-,-,-,-,0
SMILES,Gal4-VP16 FLuc,DT40 TDP1 CPT,IL-1B inflam inh,TDP1 cell noCPT,RORg inh,LDHA block
Cc1ccc2c(-c3cc4ccccc4o3)cc(=O)oc2c1C,-,-,-,-,-,0
OC(c1cn2cc(-c3ccc(F)cc3)nc2s1)(C(F)(F)F)C(F)(F)F,-,-,-,-,-,0
COC(=O)c1ccc(NC(=O)c2nc(S(=O)(=O)Cc3cccc(C)c3)ncc2Cl)cc1,4.47µM,0.581µM,-102.8,0.517µM,6.31µM,0
COc1ccc(NC(=O)C2(C)Cc3c(-c4ccc(C(N)=O)cc4)ccnc3O2)cn1 (stereo unspecified),-,?,0,?,-,0
CCCCC(CC(O)COCCC)c1n[nH]c(=S)n1-c1ccccc1 (stereo unspecified),?,0,0,0,11µM,0
CC(=O)N1CCN(c2ccc(NC(=O)c3cc(Cl)ccc3Cl)cc2)CC1,0,0,-63,0,0[1.91 µM],0
COc1cccc(/C=N/n2c(SC)nnc2-c2ccccc2)c1OC,0,?,0,?,0,0
Cn1ccc2c(OCC(=O)NCc3ccccc3)cccc2c1=O,-,?,-,?,-,0
CCOC(=O)C1CCN(c2nc(-c3ccc(Br)cc3)nc3ccccc23)CC1,0,5.8µM,0,4.1µM,0,0
Cc1ccsc1C(=O)NNC(=S)NC1CCCCC1,11µM,0,0,?,0,0
CCCc1nc2ccc(Br)cn2c1Cc1ccccc1OC,-,1.5µM,0,0.82µM,-,0
Cc1ccc(-c2noc(C3CCCN(C(=O)c4cccc([N+](=O)[O-])c4)C3)n2)o1 (stereo unspecified),0,?,0,0,0,0
Cc1ccc(NCC(=O)N/N=C\C(Br)=C\c2ccccc2)cc1,?,3.3µM,-98,5.8µM,?,0
O=C(CSCc1ccccc1)NNC(=S)NC1CC1,-,-,-,-,-,0
Cc1[nH][nH]c(=O)c1C(c1ccc(OCc2c(F)cccc2Cl)cc1)c1c(C)[nH][nH]c1=O,-,-,-,-,-,0
N#CC1=C(N)NC(=S)C(C(N)=O)C1c1ccc(Cl)cc1Cl (stereo unspecified),?,10µM,0,18µM,?,0
CCOc1ccccc1NC(=O)C1C2CCC(O2)C1C(=O)O (stereo unspecified),0,0,0,0,0,0
COC(=O)c1cnc(NC(=O)C(NC(=O)c2ccccc2Br)C(C)C)s1 (stereo unspecified),-,-,-,-,-,0
COc1cccc(CN2C(=O)N(c3cccc(OC)c3)S(=O)(=O)c3ccccc32)c1,-,-,-,-,-,0
CCCN1CCC(NC(=O)CCc2c[nH]c3ccccc23)CC1,-,-,-,-,-,0
COc1ccc(Oc2coc3cc(OCc4ccccc4C)ccc3c2=O)cc1,-,-,-,-,-,0
COc1ccccc1NS(=O)(=O)c1ccc2oc(SCC(=O)N(C)C)nc2c1,-,-,-,-,-,0
Cn1c(=O)[nH]c(=O)c2c1nc(N1CCCC1)n2CCCSc1nc2ccccc2o1,0,23µM,0,?,0,0
Fc1cccc(CO/N=C/c2c(-c3ccccc3)nc3ccc(Cl)cn23)c1,0,0,0,?,0,0
Cc1ccc(C(=O)NC(=S)Nc2ccc(CN3CCOCC3)cc2)cc1,?,21µM,0,?,14µM,0
O=C(N/N=C/c1ccc(O)cc1)c1cc(-c2ccccc2)nc2ccccc12,0,?,0,?,0,0
CCCC1/C(=N/O)CC(c2ccccc2)NC1c1ccccc1 (stereo unspecified),?,?,-97.8,4.11µM,?,0
COc1ccc(-n2c(C)c(C(=O)O)c3cc(OC)ccc32)cc1,-,-,-,-,-,0
Cc1ccc(C2=CC(=O)CC(c3ccccc3)C2)cc1 (stereo unspecified),-,-,-,-,-,0
CCOc1ccccc1C(=O)N(CN1CCCC1=O)c1cccc(Cl)c1,0,14.6µM,0,9.2µM,0,0

# Source: PubChem
